TRPV1 PAM: potentiators of human vanilloid receptor 1 (TRPV1); potentiation, % at 8.33 µM; TRPV1-expressing cells, Fluo-8 calcium influx, capsaicin EC20 potentiation; 0.02% of 320,000 active; in the data active means potentiation above about 80%; inconclusive means between about 30% and that limit; further: 0% is about no effect
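Fluo-8 calcium influx in TRPV1-expressing cells, kinetic read (ex 480/em 520 nm). Compound added and read 3 min for agonist activity, followed by capsaicin at EC20 final and 2 min further read for enhancement.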
D1 agonist: human D1 receptor agonism; 1% of 360,000 active; activation, % at 2 µM; HEK293 T-REx D1 cells, calcium flux, agonist mode; in the data active means activation above about 30%; further: 0% is about no effect
Target sequence (P21728 whole entry, looked up): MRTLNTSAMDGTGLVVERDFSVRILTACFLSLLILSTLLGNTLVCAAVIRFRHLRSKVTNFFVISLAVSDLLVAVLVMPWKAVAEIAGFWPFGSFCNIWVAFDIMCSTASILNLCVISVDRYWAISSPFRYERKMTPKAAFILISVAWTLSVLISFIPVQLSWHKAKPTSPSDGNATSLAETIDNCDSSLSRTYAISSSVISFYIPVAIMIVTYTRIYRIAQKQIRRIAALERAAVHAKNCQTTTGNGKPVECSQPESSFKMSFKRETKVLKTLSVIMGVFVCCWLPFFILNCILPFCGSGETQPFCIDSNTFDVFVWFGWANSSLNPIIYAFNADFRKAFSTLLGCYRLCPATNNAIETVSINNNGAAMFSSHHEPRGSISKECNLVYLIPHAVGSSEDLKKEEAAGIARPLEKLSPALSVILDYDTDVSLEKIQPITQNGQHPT
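Tetracycline-induced HEK293 TREx D1 cells, force-coupled to calcium signalling, were dye-loaded with a no-wash calcium kit. Compound was pin-added after a 10 s baseline. Fluorescence was read kinetically at 1 cycle/s for 180 s, with calcium rises flagged as agonism.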
TRPV1 ag: activates the human vanilloid receptor TRPV1. 0.19% of 320,000 active. activation, % at 8.33 µM. TRPV1-expressing cells, Fluo-8 calcium influx, agonist mode. AID 540275; in the data active means activation above about 80%; inconclusive means between about 30% and that limit; further: 0% is about no effect
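Cells expressing TRPV1 were dye-loaded with Fluo-8 and read kinetically: 10 s baseline, 3 min after compound (agonist portion), then 2 min after EC20 capsaicin (allosteric enhancer portion). Calcium-bound dye fluorescence at 480/520 nm.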
D1 antagonist: human D1 dopamine receptor antagonism; HEK293 TREx D1 cells, calcium flux, dopamine EC80; stronger effect = lower value; 3.2% of 360,000 active; P21728; AID 504652; activity change, negative = inhibition, % at 10 µM; in the data active means activity change below about -30%; further: on the % scale 0 is the no-effect control and ±100 the full control effect
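Inducible Hek293 Trex D1 cells (tetracycline, overnight, 30 C). Calcium dye 30–90 min RT. Antagonist mode: EC80 dopamine added after 180 s compound read.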
D1 PAM: enhances dopamine response at the human D1 receptor; 0.036% of 360,000 active; potentiation, % at 10 µM; P21728; HEK293 TREx D1 cells, calcium flux, dopamine EC20 potentiation; in the data active means potentiation above about 30%; further: 0% is about no effect
An asterisk follows results filed as active; ? = inconclusive; / = no result shown. Shown are actives, neighbours in structure and some others; about 4.2% of the full set was active somewhere.

SMILES | TRPV1 PAM | D1 agonist | TRPV1 ag | D1 antagonist | D1 PAM
O=C(CNC(c1ccccc1)c1ccccc1)Nc1c(F)cccc1F | -3 | 0 | 8 | -38* | -4
Cc1cccc(C)c1NC(=O)c1cccc(N2C(=O)C3CCC(C)CC3C2=O)c1 (stereo not given) | 9 | 2 | 1 | 11 | -5
COC(=O)CCN(C(=O)C1CCN(S(=O)(=O)c2c(C)noc2/C=C/c2ccccc2F)CC1)c1ccccc1 | / | 9 | / | -4 | -1
O=C(CSc1nc(O)c(Cc2ccccc2)c(=O)n1-c1ccccc1)N1CCOCC1 | 0 | 2 | 1 | 1 | -1
COCCCN=C1NN=C(c2cc(C)n(-c3ccccc3)c2C)CS1 | 0 | 1 | -1 | -19 | 5
COc1cc(C(C)=O)ccc1OCC(O)CN1CCN(c2c(C)cccc2C)CC1 (stereo not given) | -13 | 7 | 3 | 1 | -3
COc1cccc(CNCCCSc2nnnn2C)c1 | / | 8 | / | 2 | 0
COc1cccc(-n2nnc3c(=O)n(C/C=C/c4ccccc4)cnc32)c1 | 15 | 0 | -2 | -41* | -10
CCOC(=O)c1cnn(-c2ccccc2)c1-n1cccc1C(=O)C(=O)Nc1ccccc1 | 19 | 2 | 1 | -16 | -4
CC1CCN(C(=O)c2ccc3c(c2)N(Cc2ccccc2)C(=O)c2ccccc2S3(=O)=O)CC1 | / | 7 | / | -5 | -3
CCOc1ccc2c(c1)c(=O)c(C(=O)c1ccc3c(c1)OCO3)cn2Cc1cccc(F)c1 | / | 4 | / | -2 | 0
Cc1ccc(C)c(Nc2nnc(-c3ccc(C)c(S(=O)(=O)NCC4CCCO4)c3)c3ccccc23)c1 (stereo not given) | / | 2 | / | -39* | 0
CC(=O)Nc1ccc(N2CCCC(C)C2)c([N+](=O)[O-])c1 (stereo not given) | -35 | -2 | 23 | 10 | -2
Clc1ccc(-n2ncc3c(NCc4ccco4)ncnc32)cc1 | 2 | 1 | -5 | -44* | -3
O=C(NCc1ccccc1Cl)c1ccc2c(c1)nnn2C1CCCC1 | / | 7 | / | -34* | -4
C=CCNC(=S)NNC(=O)CC12CC3CC(CC(C3)C1)C2 | -56 | 1 | 0 | -42* | -15
O=C(COc1cc(Cl)c(Cl)cc1Cl)Nc1ccncc1 | -8 | -1 | 3 | -30* | 5
O=S(=O)(Nc1ccc(S(=O)(=O)N2CCOCC2)cc1)c1ccc(Br)cc1 | 26 | 3 | -3 | -5 | /
NC(=O)CSc1ccc(S(=O)(=O)N2CCCCC2)cn1 | 6 | 41* | 1 | 7 | /
Cn1c(CSCc2ccc(Cl)cc2)nnc1SCC(=O)Nc1nccs1 | 10 | 19 | -1 | -49* | -9
N=c1c2c(-c3ccccc3)c(-c3ccccc3)n(Cc3ccccc3)c2ncn1CCCn1ccnc1 | 7 | 118* | 0 | -10 | 2
Cc1cccc(/C=N/NC(=O)c2ccc(NC(=O)c3ccc(F)cc3)cc2)n1 | 6 | -3 | ? | -51* | -8
Cc1cccc(OC2CCN(Cc3c(C(=O)N4CCCC4)nc4ccccn34)CC2)c1 | 19 | 7 | 7 | -44* | -1
COc1ccc(S(=O)(=O)Nc2ccc3oc4c(c3c2)C(=O)CC(C)(C)C4)cc1 | / | 10 | / | 12 | 2
Cc1ccccc1NC(=O)COC(=O)Cc1ccsc1 | -4 | 3 | 6 | -31* | -4
SMILES | TRPV1 PAM | D1 agonist | TRPV1 ag | D1 antagonist | D1 PAM
C#CCN1C(=O)S/C(=C/C=C/c2ccc(N(C)C)cc2)C1=O | -4 | 98* | 16 | -1 | 1
COc1ccc(-c2cc(C(=O)OC(C)C(=O)c3ccccc3)c3cccc(Cl)c3n2)cc1 (stereo not given) | / | 2 | / | -2 | 0
COc1ccc(C2(CNC(=O)C(=O)Nc3ccc(C)c(Cl)c3)CCCC2)cc1OC | / | -1 | / | 10 | -1
Cn1cc(S(=O)(=O)c2cccc(Cl)c2)c(=O)c2cc(F)c(N3CCN(c4ccc(F)cc4)CC3)cc21 | / | 1 | / | 1 | -1
O=C(/C=C/c1cccc([N+](=O)[O-])c1)NCc1ccc2c(c1)OCO2 | -3 | 2 | 10 | 9 | -2
CCSc1nc2n(n1)C(c1ccc(Cl)cc1Cl)C(C(=O)Nc1ccccc1C)=C(C)N2 (stereo not given) | / | 0 | / | -34* | -5
C/C(=N\NC(=O)c1c(Cl)c(C)nn1C)c1cccc(NC(=O)COc2ccccc2)c1 | 6 | -1 | 1 | -30 | -13
O=C(NCCSCc1c(F)cccc1Cl)c1ccco1 | 8 | 12 | 0 | -33* | -10
CCC(CC)C(=O)Nc1ccc(OCc2cc(=O)n3c4c(sc3n2)CCCC4)cc1 | / | -1 | / | 0 | -1
Clc1ccc(-c2nnnn2-c2ccc(Cl)cc2)cc1 | -26 | 1 | 7 | -9 | -17
O=C(c1cccc(Cl)c1)N1CCC(c2nc3c(nnn3Cc3ccc(F)cc3F)c(=O)[nH]2)CC1 | / | -1 | / | -2 | -1
Cn1c(=O)n(C)c2cc(NS(=O)(=O)c3ccc(C(C)(C)C)cc3)c(NCc3ccccc3)cc21 | / | 2 | / | 10 | -2
COc1ccc(OC)c(/C=C2\N=C(c3ccccc3)OC2=O)c1 | -27 | 74* | 4 | -5 | -6
CCOc1ccc(/C=N/n2cnnc2)cc1 | 1 | 0 | 1 | 0 | -4
CCCCCc1c2c(cc(O)c1C(=O)O)OC(=O)c1c(cc(OC)cc1C(=O)CCCC)O2 | -1 | 11 | 26 | -31* | -1
CN1CCN(c2ccc(Cl)cc2NC(=O)c2ccc(S(=O)(=O)N3CCCCCC3)cc2)CC1 | -4 | 3 | 3 | 2 | 2
Cc1ccc(C)c(NC(=O)Cn2c([N+](=O)[O-])cnc2C)c1 | 8 | -1 | -2 | 7 | 0
CCC(C)Nc1nc2c(c(=O)n(C)c(=O)n2C)n1Cc1ccc(F)cc1 (stereo not given) | -5 | -1 | 2 | -85* | -21
CC1CCN(S(=O)(=O)c2cccc(C(=O)N3CCN(c4ccc(F)cc4)CC3)c2)CC1 | -1 | 4 | 0 | -39* | -3
CCc1ccc(-n2nc(C)c3c(C(=O)N4CCN(c5ccccc5)CC4)cc(C)nc32)cc1 | / | 1 | / | -36* | -1
Cc1ccc2[nH]c(=O)c3cc(C(=O)NC4CCC(C)CC4)sc3c2c1 (stereo not given) | / | 1 | / | -43* | -5
CC(C)C(NC(=O)c1ccccc1F)C(=O)OCC(=O)c1ccc(F)cc1 (stereo not given) | -14 | 5 | 14 | -32* | -13
CC(=O)c1ccc(N2CCN(S(=O)(=O)c3ccc(-c4cc(C(F)(F)F)on4)s3)CC2)cc1 | / | 1 | / | -31* | -4
Cn1cc(CNC(=O)c2cc(-c3ccccc3)nc3ccc(Br)cc23)cn1 | -16 | 2 | ? | -34* | -1
Cc1cccc(C(=O)OCC(=O)NC2CCCCCCC2)c1 | -3 | 0 | ? | 1 | 3
CCN1C(Nc2ccccc2)=NC[C@@H]1CC(C)C | -19 | 3 | 3 | 4 | 1
O=C1Nc2ccccc2S/C1=C/c1cccs1 | -15 | 5 | 19 | -8 | -5
CN(C)CCn1c(C(=O)Nc2ccccc2)cc2ccccc21 | -16 | 3 | ? | -43* | -14
